BoNT-A LC inh2: BoNT A light chain protease inhibition; multiplex microsphere protease substrate cleavage, flow cytometry; AID 588499; inhibition, % at 10 µM; 360,000 compounds, 0.17% hits; also: plate controls were buffer without enzyme for full effect and enzyme alone for no effect
BJeLR lethal: BJeLR cell viability loss; BJeLR (HRASV12) viability, CellTiter-Glo ATP luminescence, 48 h; inhibition, % (test concentration not listed); 300,000 compounds, 0.17% hits; in the data active = inhibition above about 50%; inconclusive = no clear call, values can overlap the other calls
Anthrax LF prot: anthrax lethal factor protease inhibition | multiplex microsphere protease cleavage assay, LF | inhibition, % at 10 µM | AID 588501 | 360,000 compounds, 0.12% hits; also: plate controls were buffer without enzyme for full effect and enzyme alone for no effect
Target sequence (P15917 whole entry, looked up): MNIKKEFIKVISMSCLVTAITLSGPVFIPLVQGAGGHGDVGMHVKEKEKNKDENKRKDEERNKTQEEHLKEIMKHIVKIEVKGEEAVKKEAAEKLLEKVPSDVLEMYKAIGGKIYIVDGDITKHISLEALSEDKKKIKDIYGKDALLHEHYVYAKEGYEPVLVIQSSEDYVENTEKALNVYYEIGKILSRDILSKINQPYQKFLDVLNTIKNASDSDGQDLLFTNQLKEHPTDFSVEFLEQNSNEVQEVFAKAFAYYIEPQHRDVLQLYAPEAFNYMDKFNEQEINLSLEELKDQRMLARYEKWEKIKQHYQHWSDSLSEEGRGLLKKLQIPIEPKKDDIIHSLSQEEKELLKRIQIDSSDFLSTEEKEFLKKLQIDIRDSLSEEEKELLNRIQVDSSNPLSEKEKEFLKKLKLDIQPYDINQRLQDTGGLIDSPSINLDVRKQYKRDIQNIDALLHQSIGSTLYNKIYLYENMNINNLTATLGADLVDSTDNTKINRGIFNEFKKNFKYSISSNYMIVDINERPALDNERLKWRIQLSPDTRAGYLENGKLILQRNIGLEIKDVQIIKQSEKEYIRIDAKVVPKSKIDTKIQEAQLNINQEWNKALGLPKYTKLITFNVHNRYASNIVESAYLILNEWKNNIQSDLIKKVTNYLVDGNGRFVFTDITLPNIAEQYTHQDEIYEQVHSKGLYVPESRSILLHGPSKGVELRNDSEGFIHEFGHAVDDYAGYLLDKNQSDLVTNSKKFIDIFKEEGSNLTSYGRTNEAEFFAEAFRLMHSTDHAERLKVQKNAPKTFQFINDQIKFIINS
Bead autofluor: counter-screen for toxin protease inhibitors: compound fluorescence | compound autofluorescence counterscreen, microsphere flow cytometry; active compounds read high | fluorescence intensity (concentration not given with the values) | 360,000 compounds, 3.1% hits | AID 624483; in the data active = fluorescence intensity above about 16000; inconclusive = no clear call, values can overlap the other calls
SARS 3CLpro inh: SARS-CoV 3CLpro protease inhibition; P0C6X7; recombinant SARS-CoV 3CLpro, quenched FRET peptide cleavage; 290,000 compounds, 0.14% hits; inhibition, % at 6 µM; AID 1706; in the data active = inhibition above about 12%
BoNT F protease: inhibitors of Botulinum neurotoxin F light chain protease; 360,000 compounds, 0.22% hits; AID 588497; inhibition, % at 10 µM; Multiplex microsphere protease cleavage assay, flow cytometry; in the data active = inhibition above about 35%, passing the limit was not always enough; inconclusive = no clear call, values can overlap the other calls; also: plate controls were buffer without enzyme for full effect and enzyme alone for no effect
BoNT-A LC CP1: inhibitors of Botulinum neurotoxin A light chain protease. 720 compounds, 3% hits. shares compounds with BoNT F protease. inhibition, % at 10 µM. multiplex microsphere protease assay, flow cytometry. AID 602139; in the data active = inhibition above about 32%
BoNTF LC inh 1: BoNT/F light chain protease inhibition; shares compounds with BoNT F protease; multiplex microsphere protease cleavage assay, flow cytometry; inhibition, % at 10 µM; 720 tested, under 10 active; call rule not given here
LF protease CP1: inhibitors of Bacillus anthracis lethal factor protease; shares compounds with BoNT F protease; multiplex microsphere protease cleavage assay, LF; inhibition, % at 10 µM; 720 tested, under 10 active; call rule not given here
* hit, by the source's call; ? = inconclusive; . = no result given. An excerpt weighted towards active compounds, which were near 3.6% of everything screened. Rule as the data show it, unless noted: active = inhibition above about 30%; inconclusive = no clear call, values can overlap the other calls; inactive = below that.

SMILES	BoNT-A LC inh2	BJeLR lethal	Anthrax LF prot	Bead autofluor	SARS 3CLpro inh	BoNT F protease	BoNT-A LC CP1	BoNTF LC inh 1	LF protease CP1
COc1ccc(S(=O)(=O)N2CCN(C)CC2)cc1	3	2	-5	3909	0	74*	-1	0	-3
Cc1[nH]c2ccc(Br)cc2c(=O)c1CN1CCCCC1	?	9	-26	8167	-1	52*	-2	-6	-2
Cc1ccc2nc(SCC(=O)O)nc(C)c2c1	3	-5	7	4380	-2	40*	-1	-6	-4
c1ccc2c(C3=NNC(=NC4CC4)SC3)c[nH]c2c1	41*	6	12	4586	1	-10	7	-19	9
COc1ccc(Cn2cnc3c(N)c(C)c(C)cc32)cc1	-3	-1	-9	4602	2	-11	.	.	.
C=CCn1c(N2CCCC2)nc2c1c(=O)n(C)c(=O)n2C	0	1	44*	3562	3	16	1	-2	4
N#Cc1ccc(-c2ccco2)nc1SCC(=O)c1ccc(Cl)cc1	55*	4	41*	3776	-4	?	18	-3	12
COc1ccc(Cl)cc1NC(=O)C1CC(c2c(F)cccc2Cl)=NO1 (stereo not given)	1	2	-4	3506	0	37*	0	-5	-1
COc1ccc(CC(=O)NCc2ccc3c(c2)cc(C)n3C)cc1	91*	5	-15	1840	-2	-53	1	-5	-3
Cc1cc(Cl)ccc1OCCCC(=O)NNC(=O)c1ccccc1O	.	-7	.	.	.	.	.	.	.
CCC(=O)Nc1nnc(S(=O)(=O)N(C)c2cc(C)cc(C)c2)s1	-2	-7	8	3945	-3	42*	1	1	1
CCOC(=O)C1CCCN(C(=O)Nc2c(-c3ccccc3)noc2C)C1 (stereo not given)	0	-4	1	4119	-4	3	.	.	.
C=CCn1c(SCC(=O)Nc2nc(C)cs2)nnc1C(CO)NC(=O)c1ccccc1 (stereo not given)	2	-5	1	4560	0	30	-1	2	-3
COc1cccc(C(=O)NCc2ccc3c(c2)OCO3)c1	-2	-2	4	3829	-3	36*	0	-4	0
CN(C)CCn1c(=O)n(-c2cccc(Cl)c2)c(=O)c2c3c(sc21)CCCCC3	0	2	0	5789	-1	-4	.	.	.
COc1ccc(C(=O)NCc2ccc3c(c2)cc(C)n3C)cc1OC	92*	-2	-1	1632	1	-47	-1	-7	2
CCn1cc(CNC(=O)/C=C/c2ccc([N+](=O)[O-])cc2)cn1	1	-16	-1	10924	3	-2	.	.	.
COc1ccc(CN(C)CC(=O)Nc2cc(OC)c([N+](=O)[O-])cc2C)c(OC)c1	0	-8	2	2442	5	-1	.	.	.
COc1ccc(C(=O)NCCn2ccc3ccccc32)cc1	53*	-5	36*	9335	-3	11	2	13	1
COC(=O)COc1ccc(S(=O)(=O)N2CCCCCC2)cc1C	-4	-5	-11	3591	-1	-16	.	.	.
Cc1ccc2c(C(=O)CN3CCC(C(N)=O)CC3)c(C)[nH]c2c1	-1	-1	-1	3462	-4	-18	.	.	.
O=C(Cc1ccc(NC(=O)C2CCCN(C(=O)C3CCCCC3)C2)cc1)Nc1ccc(C(=O)N2CCOCC2)cc1 (stereo not given)	0	.	0	3740	.	1	.	.	.
Cc1ccc(NC(=S)N=Nc2c(O)n(C)c3ccc(S(=O)(=O)N4CCOCC4)cc23)cc1	12	15	5	2479	1	-5	.	.	.
O=[N+]([O-])c1cccc(-c2cn3nc(-c4ccccc4)c(-c4ccccc4)nc3n2)c1	67*	-5	33*	4123	7	48*	40*	10	24
CC(C)N(C)Cc1cn(C)nc1-c1ccc(Oc2ccccc2)cc1	-2	1	0	3249	8	36*	0	-6	1
SMILES	BoNT-A LC inh2	BJeLR lethal	Anthrax LF prot	Bead autofluor	SARS 3CLpro inh	BoNT F protease	BoNT-A LC CP1	BoNTF LC inh 1	LF protease CP1
CCOc1ccccc1Nc1nnc(SCC(=O)N2CCCC2)s1	0	-1	-8	8546	-2	-2	.	.	.
CN(CC(=O)Nc1ccc(F)cc1)C(=O)COC(=O)Cc1cccs1	4	6	-1	?	.	40*	1	-1	-2
CC(C)c1ccc(NC(=O)Nc2nc(C(N)COCc3ccccc3)cs2)cc1 (stereo not given)	0	.	-5	3747	.	-23	.	.	.
Cc1noc(C)c1CSc1nnc(-c2cc(Cl)ccc2Cl)n1N	0	-1	-6	10362	2	0	.	.	.
CCCCNC(=O)Cn1cnc([N+](=O)[O-])n1	5	-8	0	2612	1	40*	-1	0	6
COc1cc(CC(NC(C)=O)C(=O)NC2CCN(C(=O)c3ccc(C)cc3)CC2)cc(OC)c1 (stereo not given)	0	-12	5	2861	4	43*	-1	-5	0
CSc1ncc(Cl)c(C(=O)Nc2ccccc2C)n1	1	-7	30*	3352	0	-12	0	-5	-2
CCOc1ccccc1NC(=O)NC(C)c1ccc2c(c1)OCO2 (stereo not given)	-2	8	0	5918	-4	10	.	.	.
O=C(COC(=O)Cc1cccs1)NCC(=O)Nc1ccc(F)cc1	0	.	4	3858	.	-3	.	.	.
CC(C)CNS(=O)(=O)c1ccc(CCC(=O)NC2CCCCC2)cc1	-1	3	59*	3071	.	11	-1	-5	-1
Oc1[nH]c(N=C2N=c3ccccc3=N2)c2ccccc12	13	54*	-4	3598	0	111*	7	32*	9
CCCCNC(=O)CSc1nc2ccccc2c(=O)n1CCNC(C)=O	-2	-3	-3	9968	-1	-9	.	.	.
O=C(CN(c1ccc(F)cc1)S(=O)(=O)c1ccccc1)NC1CCCCCC1	.	0	.	.	1	.	.	.	.
COc1cccc(C(=O)N(CN2CCCC2=O)c2cccc(Cl)c2)c1	-1	-2	10	6225	-2	-8	.	.	.
Nn1c(SCC(=O)Nc2c(Cl)cccc2Cl)nncc1=O	2	1	1	4535	.	0	.	.	.
CCOC(=O)C1CCN(C(c2cc3c(C)ccc(C)c3[nH]c2=O)c2nnnn2C2CCCCC2)CC1 (stereo not given)	15	0	10	38836*	6	109*	1	-3	0
CCCC(CCC)c1nc2ccncc2[nH]1	3	2	0	2311	1	41*	2	2	2
CC(C)OC(=O)CC1C(=O)NCCN1C(=S)NC(=O)c1ccccc1 (stereo not given)	2	-2	-3	2567	1	35*	-1	-4	-5
CCN1C(=O)[C@H]2[C@@H](c3ccc(-c4ccc(F)cc4)c(OC)c3)N[C@@](CC(C)C)(C(=O)OC)[C@H]2C1=O	.	4	.	.	.	.	.	.	.

Screens from PubChem.
